FBW7 act: activators of human E3 ligase FBW7; Q969H0; AlphaScreen FBW7–phospho-cyclin E peptide binding, activator screen; normalized activity (activation), % at 26.1 µM; 0.13% of 650,000 active; AID 1259310; in the data active = normalized activity above about 1.9%;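 note: purified mutant Fbw7 with reduced substrate affinity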
GPR151 ag: human GPR151 activation. Q8TDV0. PathHunter beta-arrestin GPR151 cells, luminescence. activation, % at 11.2 µM. AID 1508602. 1% of 650,000 active; in the data active = activation above about 4.9%;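 note: 0% = median of compound wells and 100% = cells with positive control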
Target sequence (Q8TDV0 whole entry, looked up): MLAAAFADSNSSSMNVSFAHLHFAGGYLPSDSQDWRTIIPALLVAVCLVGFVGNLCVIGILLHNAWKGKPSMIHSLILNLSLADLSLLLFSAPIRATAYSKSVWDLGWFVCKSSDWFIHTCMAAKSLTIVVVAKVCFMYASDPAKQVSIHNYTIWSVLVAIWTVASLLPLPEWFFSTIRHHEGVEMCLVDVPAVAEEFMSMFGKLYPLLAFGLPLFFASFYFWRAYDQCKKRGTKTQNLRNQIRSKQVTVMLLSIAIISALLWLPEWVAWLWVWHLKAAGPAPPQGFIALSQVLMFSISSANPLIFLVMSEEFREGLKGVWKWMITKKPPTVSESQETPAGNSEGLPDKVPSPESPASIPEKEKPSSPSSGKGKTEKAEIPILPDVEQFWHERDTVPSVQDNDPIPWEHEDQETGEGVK
MITF inh: human MITF inhibition, primary screen; 0.91% of 650,000 active; O75030; AlphaScreen MITF homodimerization, bead proximity signal; inhibition, % at 2.6 µM; in the data active = inhibition above about 50%;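 note: 0% = vehicle wells with protein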
TEAD-YAP block: TEAD-YAP interaction inhibition; HEK-TIYL cells, TEAD-Gal4/YAP UAS-luciferase luminescence; inhibition, % at 9.12 µM; 1.4% of 640,000 active; AID 1259422; in the data active = inhibition above about 32%;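 note: 0% = median of test compound wells and 100% = reference inhibitor wells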
MITF confirm: confirmation of human MITF inhibitors; shares compounds with MITF inh; AlphaScreen MITF homodimerization, biotin/His-MITF beads; 16% of 4,700 active; inhibition, % at 2.6 µM;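 active = inhibition above a cutoff derived from the DMSO control wells, cut at about 28% in these data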;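 note: 0% = MITF dimer wells with DMSO only; inhibitors lower the bead chemiluminescence by keeping MITF from dimerizing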
AS interf ctr: AlphaScreen optical interference, counter-screen | shares compounds with MITF inh | LysRS AlphaScreen counterscreen, signal interference, triplicate | inhibition, % at 2.6 µM | 7.6% of 4,700 active | AID 1259376;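 active = inhibition above a cutoff derived from the DMSO control wells, cut at about 30% in these data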
* marks the source's active call; other numbers are inactive results. Shown are actives, neighbours in structure and some others; about 3.5% of the full set was active somewhere.

Screening CCOC(=O)N1CCc2c(sc3c2C(=O)NC(c2ccc(Cl)cc2)N3)C1 (stereo not drawn) returned FBW7 act 0.1, GPR151 ag 0.2, MITF inh 7.3 and TEAD-YAP block 12.8.
For Cc1c(Cl)cccc1NC(=S)N1CCC(N(C)CCN2CCOCC2)CC1 the results were FBW7 act -0.1, GPR151 ag 0.4, MITF inh -3.8 and TEAD-YAP block -4.3.
Screening COc1ccc(OC)c(-n2c(C)cn3c4c(=O)n(C)c(=O)n(C)c4nc23)c1 returned FBW7 act -0.1, GPR151 ag -0.7, MITF inh -0.9 and TEAD-YAP block -9.7.
`Cc1cc(Cl)cc(C)c1OCCOCCNC(C)C` gave FBW7 act 0.5, GPR151 ag -0.1, MITF inh 50.7*, TEAD-YAP block 0.6, MITF confirm -6.9 and AS interf ctr -6.1.
O=C(c1cccc(F)c1)N1CCN(Cc2ccc(F)cc2)CC1 was read as FBW7 act -0.1, GPR151 ag 0.1, MITF inh 65.8*, TEAD-YAP block -2.5, MITF confirm -5.1 and AS interf ctr 2.1.
COc1cccc(NC(=O)CSC2=C(C#N)C(c3cccs3)C(C(=O)Nc3ccccc3)=C(C)N2)c1 (stereo not drawn) was read as FBW7 act 0.0, GPR151 ag 1.1, MITF inh -4.5 and TEAD-YAP block -1.8.
`COc1ccc(CNC(=O)c2nc3nccc(C)n3n2)cc1` gave FBW7 act -0.1, GPR151 ag -0.1, MITF inh 6.5 and TEAD-YAP block -5.1.
For O=C(NNC(=O)C1C2CCCCC21)C1CC1c1ccccc1 (stereo not drawn) the results were FBW7 act 0.0, GPR151 ag 0.4, MITF inh 14.4 and TEAD-YAP block -6.7.
`CCS(=O)(=O)N1CCc2ccc(NS(=O)(=O)Cc3ccccc3F)cc2C1` gave FBW7 act 0.6, GPR151 ag 0.3, MITF inh 74.8*, TEAD-YAP block 17.3, MITF confirm -3.0 and AS interf ctr 4.3.
Screening COc1cc(C(=O)NCCC(=O)NC2CCCCCCC2)cc(OC)c1OC returned FBW7 act -0.1, GPR151 ag -0.9, MITF inh 78.1*, TEAD-YAP block 6.8, MITF confirm -0.6 and AS interf ctr 1.2.
`Nc1nc(Cl)cc(NCc2ccccc2)n1` gave FBW7 act 0.2, GPR151 ag -2.0, MITF inh 6.3 and TEAD-YAP block 7.9.
Screening CN(C)c1cccc(Nc2cc(C(=O)NCCc3ccc(O)cc3)c3ccccc3n2)c1 returned FBW7 act 0.1, GPR151 ag 0.8, MITF inh 69.8*, TEAD-YAP block 0.4, MITF confirm -2.8 and AS interf ctr 3.0.
Cc1cc(F)ccc1Nc1c(-c2ccc3c(c2)OCC(=O)N3)c(=O)c1=O was read as FBW7 act 0.1, GPR151 ag 0.6, MITF inh 13.9 and TEAD-YAP block 2.0.
`Cn1cccc1CN1CCN(Cc2ccccc2)CC1` gave FBW7 act -0.3, GPR151 ag 1.2, MITF inh 69.7*, TEAD-YAP block 7.5, MITF confirm 7.1 and AS interf ctr 19.6.
For O=C(c1ccccc1)c1cccn1CC(=O)N1CCCC1 the results were FBW7 act 0.2, GPR151 ag 0.5, MITF inh 7.0 and TEAD-YAP block -0.1.
Screening CCN(CC)C(=O)C1CCCN(Cc2ccc([N+](=O)[O-])o2)C1 (stereo not drawn) returned FBW7 act 0.5, GPR151 ag 0.9, MITF inh 56.4*, TEAD-YAP block 13.7, MITF confirm 3.5 and AS interf ctr 9.2.
Cc1cccc(NC(=O)c2ccc3c(c2)OCCO3)n1 was read as FBW7 act -0.2, GPR151 ag -9.0, MITF inh -11.1 and TEAD-YAP block -19.3.
`CCc1ccc(CN(C)CCc2ccccn2)cc1` gave FBW7 act 0.6, GPR151 ag -1.4, MITF inh 89.3*, TEAD-YAP block -6.7, MITF confirm -5.8 and AS interf ctr 1.9.
NS(=O)(=O)c1ccc(NC(=O)c2cc([N+](=O)[O-])ccc2N2CCOCC2)cc1 was read as FBW7 act 0.0, GPR151 ag -1.2, MITF inh 17.7 and TEAD-YAP block 1.6.
Screening Cc1ccc(S(=O)(=O)N2CCN(Cc3ccccc3C(F)(F)F)CC2)cc1 returned FBW7 act 0.1, GPR151 ag 1.5, MITF inh 67.3*, TEAD-YAP block -38.2, MITF confirm 3.8 and AS interf ctr 12.0.

Screening results from PubChem BioAssay.
